Common to all, as to assay: yeast three-hybrid, YBZ-1, SC-Leu-His + 0.5 mM 3-AT, 4 days
Common to all, as to settings: tags: N-Gal4 AD-HA kept; label: inside an RPR1-promoter hybrid RNA with tandem MS2 sites; ssRNA

In one assay the target is PUM1 PUF domain R7-KRQ (Homo sapiens, UniProt Q14671 828-1176, S1079K;N1080R;E1083Q). Summed up:
(§1)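 The interaction score is the log change in variant frequency from input to selection. Scores were computed in log2 with a pseudocount of 1 for absent variants, using Illumina sequencing of PCR-amplified repeat regions. The input came from four days on SC-Leu and the selection from four days on SC-Leu-His + 0.5 mM 3-AT. The cells were strain YBZ-1 (LexA–MS2 coat fusion, HIS3 reporter) co-expressing Pumilio-1 PUF domain libraries and matching RNA elements from a centromeric plasmid.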

In the next assay the target is PUM1 PUF domain R7-HHP (Homo sapiens, UniProt Q14671 828-1176, S1079H;N1080H;E1083P). Summed up: as §1
A further assay deals with PUM1 PUF domain R7-KPM (Homo sapiens, UniProt Q14671 828-1176, S1079K;N1080P;E1083M). The method, boiled down:
as §1

The target of another assay is PUM1 PUF domain R1-SGR (Homo sapiens, UniProt Q14671 828-1176, R864G;Q867R). Summed up: as §1
The target in a further assay is PUM1 PUF domain R1-RLE (Homo sapiens, UniProt Q14671 828-1176, S863R;R864L;Q867E). Summed up:
as §1

Another assay addresses PUM1 PUF domain R4-CNC (Homo sapiens, UniProt Q14671 828-1176, N971C;H972N;Q975C). The method, boiled down: as §1
For the next assay, the target named is PUM1 PUF domain R3-CYF (Homo sapiens, UniProt Q14671 828-1176, R936Y;Q939F). The method, boiled down: as §1
For the next assay, the target named is PUM1 PUF domain R8-RHP (Homo sapiens, UniProt Q14671 828-1176, N1122R;Y1123H;Q1126P). Summed up: as §1
For another assay, the target named is PUM1 PUF domain R5-DRL (Homo sapiens, UniProt Q14671 828-1176, C1007D;Q1011L). The method, boiled down:
as §1

The target in a further assay is PUM1 PUF domain R5-KYK (Homo sapiens, UniProt Q14671 828-1176, C1007K;R1008Y;Q1011K). The method, boiled down:
as §1

For the next assay, the target named is PUM1 PUF domain R8-HYC (Homo sapiens, UniProt Q14671 828-1176, N1122H;Q1126C). The method, boiled down: as §1
A further assay has as its target PUM1 PUF domain R5-QVR (Homo sapiens, UniProt Q14671 828-1176, C1007Q;R1008V;Q1011R). The method, boiled down: as §1
The target of a further assay is PUM1 PUF domain R5-GPR (Homo sapiens, UniProt Q14671 828-1176, C1007G;R1008P;Q1011R). The method, boiled down: as §1
The next assay has as its target PUM1 PUF domain R5-KSQ (Homo sapiens, UniProt Q14671 828-1176, C1007K;R1008S). Summed up:
as §1

Another assay has as its target PUM1 PUF domain R3-FSG (Homo sapiens, UniProt Q14671 828-1176, C935F;R936S;Q939G). Summed up:
as §1

The target of a further assay is PUM1 PUF domain R4-CPC (Homo sapiens, UniProt Q14671 828-1176, N971C;H972P;Q975C). The method, boiled down: as §1
Chain of PUM1 PUF domain R4-CPC (Q14671 828-1176 N971C/H972P/Q975C): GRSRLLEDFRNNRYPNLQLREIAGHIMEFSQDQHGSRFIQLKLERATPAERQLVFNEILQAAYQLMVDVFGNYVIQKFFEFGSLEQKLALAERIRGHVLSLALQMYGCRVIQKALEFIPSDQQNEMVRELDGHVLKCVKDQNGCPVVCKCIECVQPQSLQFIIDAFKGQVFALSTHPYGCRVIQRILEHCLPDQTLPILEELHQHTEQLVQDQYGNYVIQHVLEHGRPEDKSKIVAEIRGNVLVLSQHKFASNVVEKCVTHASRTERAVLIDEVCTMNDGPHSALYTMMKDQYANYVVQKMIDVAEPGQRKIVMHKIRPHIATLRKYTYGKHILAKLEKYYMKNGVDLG

Chain of PUM1 PUF domain R7-HHP (Q14671 828-1176 S1079H/N1080H/E1083P): as the sequence (Q14671 828-1176 N971C/H972P/Q975C) above, with C144N, P145H, C148Q, S252H, N253H, E256P counted along it
Chain of PUM1 PUF domain R3-FSG (Q14671 828-1176 C935F/R936S/Q939G): as the sequence (Q14671 828-1176 N971C/H972P/Q975C) above, with C108F, R109S, Q112G, C144N, P145H, C148Q counted along it
Chain of PUM1 PUF domain R5-QVR (Q14671 828-1176 C1007Q/R1008V/Q1011R): as the sequence (Q14671 828-1176 N971C/H972P/Q975C) above, with C144N, P145H, C148Q, C180Q, R181V, Q184R counted along it
Chain of PUM1 PUF domain R5-GPR (Q14671 828-1176 C1007G/R1008P/Q1011R): as the sequence (Q14671 828-1176 N971C/H972P/Q975C) above, with C144N, P145H, C148Q, C180G, R181P, Q184R counted along it
Chain of PUM1 PUF domain R8-HYC (Q14671 828-1176 N1122H/Q1126C): as the sequence (Q14671 828-1176 N971C/H972P/Q975C) above, with C144N, P145H, C148Q, N295H, Q299C counted along it
Chain of PUM1 PUF domain R1-RLE (Q14671 828-1176 S863R/R864L/Q867E): as the sequence (Q14671 828-1176 N971C/H972P/Q975C) above, with S36R, R37L, Q40E, C144N, P145H, C148Q counted along it
Chain of PUM1 PUF domain R5-KSQ (Q14671 828-1176 C1007K/R1008S): as the sequence (Q14671 828-1176 N971C/H972P/Q975C) above, with C144N, P145H, C148Q, C180K, R181S counted along it
Chain of PUM1 PUF domain R3-CYF (Q14671 828-1176 R936Y/Q939F): as the sequence (Q14671 828-1176 N971C/H972P/Q975C) above, with R109Y, Q112F, C144N, P145H, C148Q counted along it
Chain of PUM1 PUF domain R4-CNC (Q14671 828-1176 N971C/H972N/Q975C): as the sequence (Q14671 828-1176 N971C/H972P/Q975C) above, with P145N counted along it
Chain of PUM1 PUF domain R5-DRL (Q14671 828-1176 C1007D/Q1011L): as the sequence (Q14671 828-1176 N971C/H972P/Q975C) above, with C144N, P145H, C148Q, C180D, Q184L counted along it
Chain of PUM1 PUF domain R7-KPM (Q14671 828-1176 S1079K/N1080P/E1083M): as the sequence (Q14671 828-1176 N971C/H972P/Q975C) above, with C144N, P145H, C148Q, S252K, N253P, E256M counted along it
Chain of PUM1 PUF domain R1-SGR (Q14671 828-1176 R864G/Q867R): as the sequence (Q14671 828-1176 N971C/H972P/Q975C) above, with R37G, Q40R, C144N, P145H, C148Q counted along it
Chain of PUM1 PUF domain R8-RHP (Q14671 828-1176 N1122R/Y1123H/Q1126P): as the sequence (Q14671 828-1176 N971C/H972P/Q975C) above, with C144N, P145H, C148Q, N295R, Y296H, Q299P counted along it
Chain of PUM1 PUF domain R7-KRQ (Q14671 828-1176 S1079K/N1080R/E1083Q): as the sequence (Q14671 828-1176 N971C/H972P/Q975C) above, with C144N, P145H, C148Q, S252K, N253R, E256Q counted along it
Chain of PUM1 PUF domain R5-KYK (Q14671 828-1176 C1007K/R1008Y/Q1011K): as the sequence (Q14671 828-1176 N971C/H972P/Q975C) above, with C144N, P145H, C148Q, C180K, R181Y, Q184K counted along it

As for “GGCUAGAACUAGUGGAUCCCCCGGCGCCCGGCGGCUCGAGCCCGGGUAAGUCUAAAUAGUCUGCAUGCCGCCGGGCGCCAUGCCUGCAGGUCGACUCUAGAAAACAUG”, the binding signal with PUM1 PUF domain R7-KRQ was 2.89 log2 enrichment (interaction score); in the assay with PUM1 PUF domain R7-HHP, 2.54 log2 enrichment (interaction score); with PUM1 PUF domain R7-KPM, 3.19 log2 enrichment (interaction score).
Regarding “GGCUAGAACUAGUGGAUCCCCCGGCGCCCGGCGGCUCGAGCCCGGGUAAGUGUAAAUCGUCUGCAUGCCGCCGGGCGCCAUGCCUGCAGGUCGACUCUAGAAAACAUG”, the binding signal with PUM1 PUF domain R1-SGR was 3.72 log2 enrichment (interaction score); in the assay with PUM1 PUF domain R1-RLE it was 2.67 log2 enrichment (interaction score).
In the case of “GGCUAGAACUAGUGGAUCCCCCGGCGCCCGGCGGCUCGAGCCCGGGUAAGUGUAUAUAGUCUGCAUGCCGCCGGGCGCCAUGCCUGCAGGUCGACUCUAGAAAACAUG”, the binding signal with PUM1 PUF domain R4-CNC was 3.13 log2 enrichment (interaction score).
Consider “GGCUAGAACUAGUGGAUCCCCCGGCGCCCGGCGGCUCGAGCCCGGGUAAGUGUAAAUAGUCUGCAUGCCGCCGGGCGCCAUGCCUGCAGGUCGACUCUAGAAAACAUG”, for which the binding signal is 5.41 log2 enrichment (interaction score) in the assay with PUM1 PUF domain R3-CYF; 5.42 log2 enrichment (interaction score) in the assay with PUM1 PUF domain R8-RHP; 2.34 log2 enrichment (interaction score) with PUM1 PUF domain R5-DRL; 2.74 log2 enrichment (interaction score) in the assay with PUM1 PUF domain R5-KYK; 3.69 log2 enrichment (interaction score) in the assay with PUM1 PUF domain R8-HYC.
On to “GGCUAGAACUAGUGGAUCCCCCGGCGCCCGGCGGCUCGAGCCCGGGUAAGUGUCAAUAGUCUGCAUGCCGCCGGGCGCCAUGCCUGCAGGUCGACUCUAGAAAACAUG”, for which the binding signal with PUM1 PUF domain R5-QVR is 3.01 log2 enrichment (interaction score); in the assay with PUM1 PUF domain R5-GPR, 4.4 log2 enrichment (interaction score); with PUM1 PUF domain R5-KSQ it was 5.03 log2 enrichment (interaction score).
As for “GGCUAGAACUAGUGGAUCCCCCGGCGCCCGGCGGCUCGAGCCCGGGUAAGUGUAAGUAGUCUGCAUGCCGCCGGGCGCCAUGCCUGCAGGUCGACUCUAGAAAACAUG”, in the assay with PUM1 PUF domain R3-FSG, the binding signal is 3.59 log2 enrichment (interaction score).
On to “GGCUAGAACUAGUGGAUCCCCCGGCGCCCGGCGGCUCGAGCCCGGGUAAGUAUAAAUAGUCUGCAUGCCGCCGGGCGCCAUGCCUGCAGGUCGACUCUAGAAAACAUG”, for which the binding signal with PUM1 PUF domain R7-HHP was 2.33 log2 enrichment (interaction score).
Consider “GGCUAGAACUAGUGGAUCCCCCGGCGCCCGGCGGCUCGAGCCCGGGUAAGUGUACAUAGUCUGCAUGCCGCCGGGCGCCAUGCCUGCAGGUCGACUCUAGAAAACAUG”, for which the binding signal with PUM1 PUF domain R4-CPC was 2.9 log2 enrichment (interaction score).

The values are drawn from paper PMC8384837, “Expanding the binding specificity for RNA recognition by a PUF domain”.
